Assay results taken from PubChem BioAssay AID1159580 (chemical genetic matrix, 2015).
Values joined by “and” are separate entries in the source; they are usually repeats but may differ in a detail not shown here. Identical values can stand only once. The whole screen tested about 5,500 compounds, of which about 2,000 (36%) were called active. Inconclusive results (about 18%) are left out. No stated cut-off is given here; in the data, active means normalized growth mostly below about 0.91 (no sharp cut-off); inconclusive means no clear call, values can overlap the other calls; inactive means mostly above about 0.92. Some of the results follow.

Assay: chemical genetic growth profiling, strain panel (AID 1159580);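 further: tested at 20 µM; growth read once vehicle control cultures reached saturation at 30 °C; 1 = growth at the plate median or of vehicle wells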
Conditions: S. cerevisiae deletion strains, growth OD

Measured: normalized growth

CCn1cc(C(=O)O)c(=O)c2cc3c(cc21)OCO3
inactive: locus YAL013W, strain DEP1, stronger effect = lower value 1.01 | locus YAL021C, strain ccr4, stronger effect = lower value 0.967 | locus YAL026C, strain drs2, stronger effect = lower value 0.982 | locus YAL030W, strain snc1, stronger effect = lower value 0.977 | locus YAL040C, strain CLN3, stronger effect = lower value 0.97 | locus YBL061C, strain skt5, stronger effect = lower value 0.977 | locus YBR009C, strain hhf1, stronger effect = lower value 0.977 | locus YBR021W, strain FUR4, stronger effect = lower value 1.01 | locus YBR023C, strain chs3, stronger effect = lower value 0.957 | locus YBR171W, strain sec66, stronger effect = lower value 0.962 | locus YBR229C, strain ROT2, stronger effect = lower value 1.01 | locus YBR231C, strain swc5, stronger effect = lower value 0.979 | locus YBR279W, strain paf1, stronger effect = lower value 0.977 | locus YCL011C, strain gbp2, stronger effect = lower value 0.974 | locus YCL016C, strain dcc1, stronger effect = lower value 0.988 | locus YCL029C, strain bik1, stronger effect = lower value 0.997 | locus YCL061C, strain MRC1 (second series), stronger effect = lower value 0.991 | locus YCL061C, strain MRC1, stronger effect = lower value 0.971 | locus YCL069W, strain vba3, stronger effect = lower value 0.98 | locus YCR088W, strain abp1, stronger effect = lower value 0.981 | locus YDL005C, strain med2, stronger effect = lower value 0.971 | locus YDL035C, strain GPR1, stronger effect = lower value 1.02 | locus YDL040C, strain nat1, stronger effect = lower value 0.985 | locus YDL074C, strain BRE1, stronger effect = lower value 1.06 | locus YDL101C, strain DUN1, stronger effect = lower value 1.02 | locus YDL134C, strain PPH21, stronger effect = lower value 1 | locus YDL185W, strain tfp1, stronger effect = lower value 0.999 | locus YDL192W, strain arf1, stronger effect = lower value 0.99 | locus YDR001C, strain nth1, stronger effect = lower value 0.979 | locus YDR069C, strain doa4, stronger effect = lower value 0.989 | locus YDR101C, strain arx1, stronger effect = lower value 0.993 | locus YDR137W, strain rgp1, stronger effect = lower value 0.857 | locus YDR150W, strain NUM1, stronger effect = lower value 0.99 | locus YDR159W, strain sac3, stronger effect = lower value 0.996 | locus YDR162C, strain NBP2, stronger effect = lower value 1.01 | locus YDR195W, strain ref2 0.983 | locus YDR297W, strain sur2, stronger effect = lower value 0.98 | locus YDR318W, strain mcm21, stronger effect = lower value 1 | locus YDR334W, strain swr1, stronger effect = lower value 0.955 | locus YDR335W, strain msn5, stronger effect = lower value 0.984 | locus YDR363W, strain ESC2, stronger effect = lower value 0.973 | locus YDR388W, stronger effect = lower value 0.99 | locus YDR392W, strain spt3, stronger effect = lower value 0.914 | locus YDR502C, strain sam2, stronger effect = lower value 1.01 | locus YEL003W, strain gim4, stronger effect = lower value 1 | locus YEL037C, strain rad23, stronger effect = lower value 0.975 | locus YEL061C, strain CIN8 (second series), stronger effect = lower value 0.98 | locus YEL061C, strain CIN8, stronger effect = lower value 1.01 | locus YER002W, strain NOP16, stronger effect = lower value 0.967 | locus YER015W, strain faa2, stronger effect = lower value 0.983 | locus YER016W, strain bim1, stronger effect = lower value 0.993 | locus YER110C, stronger effect = lower value 0.991 | locus YER111C, strain swi4, stronger effect = lower value 0.972 | locus YER155C, strain BEM2 (second series), stronger effect = lower value 0.979 | locus YER155C, strain BEM2, stronger effect = lower value 1.01 | locus YER167W, strain BCK2, stronger effect = lower value 1.01 | locus YFR010W, strain ubp6, stronger effect = lower value 0.97 | locus YGL078C, strain dbp3, stronger effect = lower value 0.99 | locus YGL086W, strain mad1, stronger effect = lower value 1.01 | locus YGL167C, strain pmr1, stronger effect = lower value 0.976 | locus YGL173C, strain kem1, stronger effect = lower value 0.974 | locus YGL227W, strain vid30, stronger effect = lower value 0.978 | locus YGL240W, strain doc1, stronger effect = lower value 0.988 | locus YGL248W, strain PDE1, stronger effect = lower value 1.02 | locus YGL253W, strain hxk2, stronger effect = lower value 0.991 | locus YGR135W, strain pre9, stronger effect = lower value 0.99 | locus YGR229C, strain SMI1, stronger effect = lower value 1.02 | locus YGR252W, strain gcn5, stronger effect = lower value 1 | locus YHR013C, strain ard1, stronger effect = lower value 0.959 | locus YHR027C, strain rpn1, stronger effect = lower value 0.971 | locus YHR030C, strain SLT2, stronger effect = lower value 1.01 and 1.07 | locus YHR079C, strain IRE1 (second series), stronger effect = lower value 0.992 | locus YHR079C, strain IRE1, stronger effect = lower value 1.11 | locus YHR094C, strain hxt1, stronger effect = lower value 0.987 | locus YHR129C, strain ARP1, stronger effect = lower value 1.01 | locus YHR142W, strain chs7, stronger effect = lower value 0.933 | locus YHR200W, strain rpn10, stronger effect = lower value 1 | locus YIL066C, strain RNR3, stronger effect = lower value 1.02 | locus YIL073C, strain SPO22, stronger effect = lower value 0.987 | locus YIL125W, strain kgd1, stronger effect = lower value 0.995 | locus YIR030C, strain dcg1, stronger effect = lower value 0.999 | locus YJL092W, strain hpr5, stronger effect = lower value 0.981 | locus YJL095W, strain BCK1 (second series), stronger effect = lower value 0.983 | locus YJL095W, strain BCK1, stronger effect = lower value 1.03 and 1.04 | locus YJL115W, strain asf1, stronger effect = lower value 0.974 | locus YJL129C, strain trk1, stronger effect = lower value 0.974 | locus YJL134W, strain LCB3, stronger effect = lower value 1.01 | locus YJL154C, strain vps35, stronger effect = lower value 0.969 | locus YJL164C, strain tpk1, stronger effect = lower value 0.997 | locus YJL166W, strain qcr8, stronger effect = lower value 0.969 | locus YJL168C, strain set2, stronger effect = lower value 0.997 | locus YJL187C, strain SWE1 (second series), stronger effect = lower value 1.03 | locus YJL187C, strain SWE1, stronger effect = lower value 0.975 | locus YJR043C, strain POL32, stronger effect = lower value 1.02
